# PubChem BioAssay
# The source made the active and inactive calls. The rule behind the calls is not given here.
# Biological target: L-lactate dehydrogenase (Plasmodium falciparum (isolate CDC / Honduras)) (UniProt Q27743)
# Experiment: PfLDH activity inhibition – cell lysate, 3D7 strain, counter-screen for P. falciparum growth inhibition project (AID 2304);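 note: 0% = vehicle and 100% = reference inhibitor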
# Conditions: P. falciparum 3D7 crude extract, LDH APAD/NBT absorbance; at 2 µM; active compounds read high
# L-lactate dehydrogenase (Plasmodium falciparum (isolate CDC / Honduras)), sequence (Q27743 whole entry, looked up): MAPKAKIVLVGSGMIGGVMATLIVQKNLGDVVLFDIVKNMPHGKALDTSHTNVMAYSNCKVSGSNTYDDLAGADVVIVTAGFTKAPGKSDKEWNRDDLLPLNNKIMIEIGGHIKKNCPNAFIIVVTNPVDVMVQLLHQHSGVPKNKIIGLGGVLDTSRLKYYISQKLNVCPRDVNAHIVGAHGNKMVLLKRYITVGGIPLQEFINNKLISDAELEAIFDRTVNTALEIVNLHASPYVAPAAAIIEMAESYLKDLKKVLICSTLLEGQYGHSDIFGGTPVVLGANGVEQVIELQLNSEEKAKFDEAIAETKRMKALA
row,SMILES,inhibition
1,COc1cc2nc(NCc3cccc(CNC(=O)c4ccc(-c5ccc(C(C)=O)cc5)cc4)c3)nc(N)c2cc1OC,-2% (inactive)
2,COc1ccc(CCN(C)CCCOc2ccc(NC(=O)COc3cccc4sc5ccccc5c(=O)c34)cc2)cc1OC,1% (inactive)
3,O=S(=O)(c1ccc(OCc2ccc(Cl)cc2)cc1)c1cc2c(cc1O)CCN(C1CCC1)CC2,3% (inactive)
4,O=C(Nc1ccccc1)Nc1cccc(-c2nn3c(OCC4CCCCN4)cccc3c2-c2ccncc2)c1 (stereo not given),-7% (inactive)
5,Cc1nnsc1C(=O)Nc1cccc(-c2cccc(-c3nc4ccc(F)cc4[nH]3)c2)c1,3% (inactive)
6,CN(CCCNCc1cccc2ccccc12)CCCNCc1cccc2ccccc12,-3% (inactive)
7,C[C@@H](Nc1nc(NCc2ccccc2)c2sccc2n1)c1ccccc1,-4% (inactive)
8,CN(C)CCCOc1ccccc1CN1CC[C@H](NC(=O)c2ccc(Cl)c(Cl)c2)C1,-3% (inactive)
9,COc1ccc(-c2cccc(NC(=O)c3cccc(C#N)c3)c2)cc1CN1CCNCC1,0% (inactive)
10,Cc1nc2c(Nc3nc(-c4ccncc4)cs3)ncnc2n1-c1ccccc1Cl,0% (inactive)
11,Fc1ccc(Nc2ccnc3cc(-c4ccc(CN5CCOCC5)o4)ccc23)c(Cl)c1,5% (inactive)
12,O=C(/C=C/c1ccc(Cl)c(Cl)c1)NCCCCCN1CCC(NC(=O)Nc2ccc([N+](=O)[O-])cc2)CC1,2% (inactive)
13,CO/C(=C\C=C\c1cc2cc(Cl)c(Cl)cc2[nH]1)C(=O)NC1CCN(CCCc2ccccc2)CC1,0% (inactive)
14,COc1ccc2cc(CNCCCCCCNCc3ccc4cc(OC)ccc4c3)ccc2c1,-6% (inactive)
15,O=C(/C=C/c1cccc(C(F)(F)F)c1)NCCCCCN1CCC(c2c[nH]c3ccccc23)CC1,0% (inactive)
16,CC(C)CCN1CCCN(Cc2cccc(NC(=O)c3cc4ccccc4s3)c2)CC1,1% (inactive)
17,CNCCNCc1ccc(-c2ccc(-c3nc4c(C)cccc4[nH]3)cc2)cc1,-5% (inactive)
18,CS(=O)(=O)CCNCc1cccc(-c2cc3c(Nc4ccc5c(cnn5Cc5ccccc5)c4)ncnc3s2)c1,2% (inactive)
19,Cc1cc(N2CCCC2)nc(Nc2ccc(NC(=O)c3ccccc3)cc2)n1,-3% (inactive)
20,CN1C[C@@H](c2ccccc2)c2cc(O)c(CN3CCCCC3)cc2C[C@H]1Cc1ccccc1,-8% (inactive)

row,SMILES,inhibition
1,CN(Cc1cccc(C#N)c1)C1CCN(c2cc(NC(=O)c3ccc(F)cc3)ccn2)CC1,-1% (inactive)
2,CCC1N=C(N)N=C(N)N1OCCCOc1c(Cl)cc(Cl)cc1Cl (stereo not given),2% (inactive)
3,O=c1c2c([nH]c3cc(Cl)ccc13)CCCC2,2% (inactive)
4,COc1cc(F)c2nccc([C@@H](O)CN3CCC(NCc4nc5c(F)cccc5[nH]4)CC3)c2c1,-4% (inactive)
5,Cc1cc(NC(=O)Nc2ccc(I)c(OCCN(C)C)c2)ccc1Br,4% (inactive)
6,Cc1c(-c2cccc(NC(=O)C(C)(C)Oc3ccc(Cl)cc3)c2)nc2ncccn12,-3% (inactive)
7,CCS(=O)(=O)c1ccc(-c2cnc3[nH]cc(-c4ccc(N)cc4)c3c2)cc1,-5% (inactive)
8,COc1ccc(C)c(Nc2ccnc(Nc3ccc(-c4cnc[nH]4)cc3)n2)c1,-1% (inactive)
9,Oc1ccc(CCNc2nc(NCCCOc3ccccc3-c3ccc(C(F)(F)F)cc3)nc(N3CCNCC3)n2)cc1,0% (inactive)
10,CCCn1c(=N)c(C(=O)NCCc2ccccc2)cc2c(=O)n3cccc(C)c3nc21,2% (inactive)
11,CN(C)c1ccc(-c2ccc(C(=O)NC3CCN(Cc4ccc(F)cc4)CC3)s2)cc1,-1% (inactive)
12,CC(=O)N[C@@H]1c2cc(C(C)=O)ccc2OC(C)(C)[C@@H]1O,-3% (inactive)
13,COc1cccc(-c2cnc(N)c(-c3nc4ccc(C(F)(F)F)cc4[nH]3)c2)c1,-4% (inactive)
14,COc1ccc(CNC(=O)Nc2cc3cc(-c4ccc(CN5CCCC5)cc4)ccc3n3c(C)nnc23)cc1,-3% (inactive)
15,O=C(Cc1cn(-c2ccccc2)nc1-c1ccc(Cl)cc1)Nc1nccs1,1% (inactive)
16,COc1cccc(CN(C(=O)Nc2ccccc2F)[C@H]2C[C@H]3C(=O)Nc4cc(F)ccc4C(=O)N3C2)c1,3% (inactive)
17,Cc1cc(NN=Cc2ccc([N+](=O)[O-])cc2)c2ccc(F)cc2n1,0% (inactive)
18,N#Cc1cccc(-c2cccc(C(=O)NC3CCC(CCN4CCc5ccc(C#N)cc5CC4)CC3)c2)c1 (stereo not given),-6% (inactive)
19,Cc1cc(NC(=O)Nc2ccc3nccc(N4CCN(C)CC4)c3c2)ccc1Br,-2% (inactive)
20,O[C@@H](c1ccccc1)[C@@H]1CN(CCc2ccccc2)CC[C@@]1(O)c1ccccc1,-2% (inactive)
